In ChEMBL document CHEMBL4513216, “Probing the Open Global Health Chemical Diversity Library for Multistage-Active Starting Points for Next-Generation Antimalarials” (ACS Infect Dis, 2020):
Hit rate of the full screen: of about 69,000 compounds, about 8,600 (12%) showed an effect of 50% or more. The list comes from a sample in which strong results are over-represented; it also holds similar structures and randomly drawn compounds.

The compounds below were run on Plasmodium berghei (assay: Screen against P. berghei liver stage (PbLuc), transformed with Luciferase, at 10uM). Settings: tested at 10 uM.
Format: functional, HepG2

SMILES | INHIBITION [%]
CN1CCC(N[C@@H]2CO[C@H](CNC(=O)c3cccs3)[C@H]2O)CC1 | 17.4
O=C(NCc1nc(NC2CCCC2)c2cc(Cl)ccc2n1)c1cncs1 | 68.6
Cc1ccc2c(n1)N(CC(C)C)CCN(C(=O)Cc1ccccn1)C2 | 2.41
Cc1nc(Nc2cnccn2)cc(C2CCN(c3ncccn3)C2)n1 (stereo not drawn) | -17.7
CC1CN(Cc2cnn(C)c2)CCN1c1ccc2nncn2n1 (stereo not drawn) | 10
O=C(Cc1ccccc1F)NCC1CCN(CCc2ccccc2)C1 (stereo not drawn) | 26.7
CC(Cn1cccn1)NC(=O)c1cccs1 (stereo not drawn) | -40.2
COc1ccccc1N1CCC(CNS(=O)(=O)c2cccs2)C1 (stereo not drawn) | 6.31
Cc1nc(-c2cccc(Cl)c2)n(CC(=O)NCC2CCCO2)c(=O)c1C (stereo not drawn) | 13.8
Cc1nnc(N2CC[C@H]3C[C@@H](C(=O)N4CCCC4)O[C@H]3C2)s1 | -0.388
CCNC(=O)N1CCC(NC(=O)NCCc2cc(F)cc(F)c2)C1 (stereo not drawn) | 57.3
O=C(CCOc1ccc(Cl)cc1)N1CCN(c2cnccn2)CC1 | 3.19
CN1CCC(N(Cc2ccco2)S(=O)(=O)c2ccc(Cl)cc2)CC1 | 27.9
O=C1c2ncccc2C(CCO)N1Cc1ccccc1 (stereo not drawn) | 2.55
CN(C)C(=O)CN1CCCC12CCCN(c1ncc(F)cn1)C2 (stereo not drawn) | 8.31
CCc1cc(N2CCC(Nc3ccc(Cl)cn3)CC2)ncn1 | 84.6
N#CCCN(C(=O)CCc1cscn1)c1ccc2c(c1)OCCO2 | -7.46
CN(Cc1cccnc1)Cc1cn2c(n1)CN(C1CCOCC1)CC2 | 4.57
CC(NC(=O)NCCCN(C)S(C)(=O)=O)c1ccc(Cl)cc1 (stereo not drawn) | 62.6
CCCc1c(C2CCOC(C)(C)C2)nc(N)c(C#N)c1-c1cnn(C)c1 (stereo not drawn) | 4.15
CN(Cc1ccccc1)S(=O)(=O)N1C[C@@H](C(=O)O)[C@H](C2CC2)C1 | 61.8
CCc1nc(C2CCCN2Cc2nc(Cc3ccccc3)no2)no1 (stereo not drawn) | 31.3

SMILES | INHIBITION [%]
Cn1cc(C2CCCN2C(=O)c2ccc(NC3CC3)nc2)cn1 (stereo not drawn) | 22.25
CC(C)S(=O)(=O)N1C[C@@H](O)[C@H](N(C)Cc2ccc(F)cc2)C1 | 30.75
CNC(=O)CN1CCCC12CCN(Cc1c[nH]cn1)CC2 | 19.5
C[C@@H]1CN(C(=O)c2cc(Cn3cnc4ccccc43)on2)C[C@H](C)O1 | 30.5
COCCCNC(=O)Nc1cccc2c1CCN(S(C)(=O)=O)C2 | 17.5
CN(C)c1cnn(CC(=O)N2CCCCCC2)c(=O)c1 | 15.4
CC(C)CCn1cc(C(C(=O)O)N2CCC(c3ccncc3)CC2)cn1 (stereo not drawn) | 23.9
Cc1cnn(CC2CCCCN2CC(=O)N(C)Cc2ccc(C)o2)c1 (stereo not drawn) | 53.4
CC1=Nc2c(c(=O)[nH]n2C(C)C)C(c2ccc3ncccc3c2)S1 (stereo not drawn) | 80
Cc1cc(C(=O)NCc2ccnc(N3CCN(C)CC3)c2)no1 | 17.34
CC(C)CNC(=O)c1ccc2c(c1)nc1n2CCN(Cc2ccco2)C1 | 18.4
Cc1ccc(CNC(=O)Nc2nccs2)cn1 | -31.8
CN1C(=O)Cc2cc(-c3csc(CCN4CCOC4=O)n3)ccc21 | 19.2
CCCn1nc2c(cc1=O)CN(CC(=O)Nc1nnc(C)s1)CC2 | 26.3
CN(C)S(=O)(=O)N1C[C@H]2CCC[C@@]2(COCC2CCOCC2)C1 | 40.8
CC(C)(C)S(=O)(=O)CCNC(=O)c1ccc2cc[nH]c2c1 | -19.7
NC(=O)C(CNC(=O)Cc1ccc(F)cc1)Cc1ccc(F)cc1 (stereo not drawn) | 29.2
CCn1cc(CN(C)Cc2cnn(-c3ccc(F)cc3)c2)cn1 | 17
Cc1cc(C)n(CC2CN(c3ccc(C#N)cn3)CCO2)n1 (stereo not drawn) | 23.7
CN(C)C(=O)COCc1nn(C)c2c1CCN(Cc1ccco1)C2 | 13.3
CC(C)c1nc2n(n1)CC(NCC(=O)NCCC1=CCCCC1)CC2 (stereo not drawn) | 51.1
CCc1ccc(CNC(=O)NCc2nnc3n2CCC3)s1 | 25.1

SMILES | INHIBITION [%]
O=C(CN(CC1CCC1)CC(F)(F)F)N1CCOCC1 | 22.6
COCC1CC2(CCN(c3cccc(C)n3)CC2)CN1c1ncccn1 (stereo not drawn) | 46.6
COc1ccc(-n2cc3nc(N)[nH]cc-3c2=O)cc1Cl | 43.3
CCN1CC(C(=O)N2CCN(CCn3cccc3)CC2)CCC1=O (stereo not drawn) | 6.69
CC(C)(CN1CCC2(CCNCC2)CC1)N1CCOCC1 | -22.1
O=C(C1CC=CC1)N1CCc2c(COCc3ccncc3)cncc2C1 | 6.8
CCn1cnnc1CNC(=O)c1cc(Cl)ccc1O | -35.1
CS(=O)(=O)N1CC[C@@H]2O[C@@H](COCC(=O)N3CCCC3)CC[C@@H]21 | 1.9
Nc1cc(CCC2CN(Cc3cccc(C(=O)O)c3)CCO2)ccn1 (stereo not drawn) | 45.6
O=c1[nH]c2cn(-c3ccc(F)cc3)c(=O)n2n1Cc1cccc(Cl)c1 | 9.48
O=C(CNC(Cn1cccn1)c1ccccc1)Nc1cnccn1 (stereo not drawn) | -12.4
COc1ccc(C(=O)N2CCCC(n3cncn3)C2)nn1 (stereo not drawn) | 8.64
CO[C@H]1CN(S(=O)(=O)c2ccc(F)cc2)C[C@@]12CCCO2 | -23.4
O=S1(=O)c2ccccc2C2(CCN(Cc3ccccc3)C2)N1CC1CC1 (stereo not drawn) | 81.3
COCCc1noc(CN2CCOC(Cn3nc(C)cc3C)C2)n1 (stereo not drawn) | 14.4
O=C(CCn1cnc2cc(F)c(F)cc21)N1CCN2CCCCC2C1 (stereo not drawn) | 23.4
O=C(CN1CCC[C@H]1C(=O)O)NCCOc1cccc(Cl)c1 | 16.1
Cc1cc(C2CCCN(S(=O)(=O)c3cn(C)cn3)C2)ccn1 (stereo not drawn) | 12.8
Cc1ccc(F)c(NCc2ccc(C(=O)N(C)C)[nH]2)c1 | -17.9
Cc1c[nH]nc1C1CCCCN1C(=O)CCn1nccc1C (stereo not drawn) | 57.5
CC(C)CNC(=O)Nc1ccc(CN2CCOC2=O)cc1 | 23.2
Cc1ncsc1CN1CCn2c(COCC3CC3)cnc2C1C (stereo not drawn) | 18.5

SMILES | INHIBITION [%]
CN(Cc1cn2ccccc2n1)C1CCCN(c2cccnn2)C1 (stereo not drawn) | 16.7
Cc1ccc(OC(C)CNC(=O)c2c[nH]nn2)cc1 (stereo not drawn) | 0.0944
Cc1cccc(N2CCN(C(=O)CCCC(=O)N(C)C)C(C)C2)n1 (stereo not drawn) | 39.3
CN1CCC(NC(=O)c2cc(C3CCCCC3)nc3ccccc23)CC1 | 10.5
CCc1cnc(CN(C)C2CCN(CC3CCC3)C2)o1 (stereo not drawn) | -0.532
O=C(Cn1c(-c2ccco2)cc2cccnc21)N1CCCC1 | -16.8
Cc1ncc(CN2CCC(c3nc4cc(Cl)ccc4o3)CC2)s1 | 83.3
c1cnc(Nc2cncc(C3CCCN3)n2)cn1 (stereo not drawn) | 31.6
Nc1nccc(C2CCCN(CC3CC3)C2)n1 (stereo not drawn) | 23
COC(=O)CN1CCN(c2nc3c(s2)c(C)nn3C)C(C)C1=O (stereo not drawn) | 52.9
c1cncc(N2CCCC3(CCN(CCN4CCCC4)CC3)C2)c1 | -26.1
Cc1nnc(SCC(=O)c2cc3c(cc2Cl)NC(=O)C3)s1 | 48.7
CN(Cc1ccco1)[C@@H]1CN(C(=O)c2ccnnc2)[C@@H]2CCCO[C@H]12 | 41.8
Cc1noc(C)c1CN1C[C@@H]2COC[C@H](C(=O)N3CCCO3)[C@@H]2C1 | 62.5
CCc1nc(CN2CCOC(Cn3cncn3)C2)no1 (stereo not drawn) | -7.31
CC(=O)Nc1ccc(CNc2cccc(CS(C)(=O)=O)c2)cc1 | 34.6
COCC(=O)N1CCC[C@]2(C(=O)N(C)C)CN(c3ccccn3)C[C@@H]2C1 | -4.56
Cc1ncc(CN2CCN(c3ccc4nncn4n3)C(C)C2)s1 (stereo not drawn) | 8.64
O=C(CCN1CCCO1)N1CCCC(CO)(CCCc2ccccc2)C1 (stereo not drawn) | -4.56
CN(C)CCn1c2c(ccc1=O)CC(NCc1cccnc1)CC2 (stereo not drawn) | 34.9
CN1CCc2nc3cc(C(=O)NCc4cccs4)ccc3c(=O)n2CC1 | 21.1
CN(Cc1ccccc1)c1ncccc1CNC1CCC1 | 22.5

SMILES | INHIBITION [%]
Cc1noc(C)c1CNC(=O)N1CCC(CO)CC1 | 11.8
COc1ccc(CN2C[C@H]3CC[C@@H](C2)N(Cc2snnc2C)C3)cc1 | 73.5
CCc1ncc(C(=O)N2CCN(c3cnn(C)c(=O)c3)CC2)cn1 | 45.8
O=C(Cc1ccc2c(c1)CCC2)NCCNc1cnccn1 | 8.64
CCOc1c(C(N)=O)cn(C)c1-c1nc2cc(NC(C)=O)ccc2n1C | 44.3
Cc1noc(C2CCCN(C(=O)c3cccc(Cl)c3)C2)n1 (stereo not drawn) | 39.5
CCc1n[nH]c(C2CN(C(=O)c3ncoc3CC)CCO2)n1 (stereo not drawn) | -19.9
c1cc(C2CC2)n2cnc(C3CN(Cc4ccncc4)CCO3)c2c1 (stereo not drawn) | 51.2
CCn1cc(S(=O)(=O)NC(=O)CCc2c[nH]c3ccccc23)cn1 | 61.5
Cc1[nH]c2c(C)cccc2c1CC(=O)N(C)CCN(C)C | 34.15
CCCC1c2cccn2CCN1S(=O)(=O)N1CCOCC1 (stereo not drawn) | 1.65
O=C(c1cc(-n2cnnn2)ccc1Cl)N1CCOCC1 | 30.8
Cn1cc(Cl)cc1C(=O)N1CCCN(Cc2nccn2C)CC1 | 0.16
CCc1nccn1CCC(=O)N1CCN(c2ccccc2C)CC1C (stereo not drawn) | 66.7
O=C(Cn1nc(Br)nc1Br)N1CCCC1 | 27.4
O=C(c1n[nH]cc1Br)N1CCOCC1 | 33.3
O=C(CC1C=CCC1)Nc1ncn(CC(=O)N2CCCCCC2)n1 (stereo not drawn) | 50.6
O=C(Nc1ccc2c(c1)OCO2)N1CCN(CCc2ccccc2)CC1 | 60.9
COc1ccc(-c2csc3c2c(N)nc(=O)n3CC(N)=O)cc1 | 58.2
COc1ccc2c(ccn2CCC(=O)Nc2n[nH]c(C(C)C)n2)c1 | -45.5
